About 83,000 compounds went through this panel and 20% of them were active in at least one assay; those are over-represented in the sample as a whole.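 For each line, cells grew in 96-well plates with the test compound present at a single concentration for 48 hours.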 Active and inactive are the calls of the source. Rule for the calls: active = growth percent below 10; inactive = the rest.
Key:
Test in all cases: NCI-60 one-dose screen, 48 h (100 = growth as untreated, 0 = no growth, -100 = all killed)
SK-MEL-2 melanoma = settings: 10 µM unless noted
EKVX NSCLC = settings: 10 µM unless noted
SN12C renal = settings: 10 µM unless noted
UO-31 renal = settings: 10 µM unless noted
TK-10 renal = settings: 10 µM unless noted
ACHN renal = settings: 10 µM unless noted
CAKI-1 renal = settings: 10 µM unless noted
A498 renal = settings: 10 µM
HL-60(TB) leukemia = settings: 10 µM unless noted
CCRF-CEM leukemia = settings: 10 µM unless noted
MOLT-4 leukemia = settings: 10 µM unless noted
SR leukemia = settings: 10 µM unless noted
RPMI-8226 leukemia = settings: 10 µM unless noted
OVCAR-8 ovarian = settings: 10 µM unless noted
OVCAR-5 ovarian = settings: 10 µM unless noted
OVCAR-4 ovarian = settings: 10 µM unless noted
SK-OV-3 ovarian = settings: 10 µM unless noted
IGROV1 ovarian = settings: 10 µM unless noted
OVCAR-3 ovarian = settings: 10 µM unless noted
HS 578T breast = settings: 10 µM unless noted

Measured: growth

O=C(O)c1c(Cl)n(Cc2ccc(O)cc2)c2ccc(O)cc12
inactive: SK-MEL-2 melanoma 81.6% | EKVX NSCLC 112% | SN12C renal 102% | UO-31 renal 61.1% | TK-10 renal 137% | ACHN renal 112% | CAKI-1 renal 95.2% | A498 renal 107% | HL-60(TB) leukemia 101% | CCRF-CEM leukemia 81.6% | MOLT-4 leukemia 109% | SR leukemia 106% | RPMI-8226 leukemia 70.9% | OVCAR-8 ovarian 103% | OVCAR-5 ovarian 92.4% | OVCAR-4 ovarian 104% | SK-OV-3 ovarian 115% | IGROV1 ovarian 63.4% | OVCAR-3 ovarian 93.9% | HS 578T breast 102%

COc1cc(C=Nc2cccc(Br)c2)ccc1N(CCCl)CCCl
inactive: SK-MEL-2 melanoma 91.2% | EKVX NSCLC 120% | SN12C renal 84.5% | UO-31 renal 69.1% | TK-10 renal 92.9% | ACHN renal 18.2% | A498 renal 120% | HL-60(TB) leukemia 71.2% | CCRF-CEM leukemia 63.5% | MOLT-4 leukemia 64.2% | SR leukemia 44.1% | RPMI-8226 leukemia 86.2% | OVCAR-8 ovarian 81.6% | OVCAR-5 ovarian 85.6% | OVCAR-4 ovarian 93.6% | SK-OV-3 ovarian 71.3% | IGROV1 ovarian 96.3% | OVCAR-3 ovarian 80.8% | HS 578T breast 150%
active: CAKI-1 renal 5.9%

C=CC[PH+](c1ccccc1)c1ccccc1.C=CC[PH+](c1ccccc1)c1ccccc1.[Cl][Pt][Cl]
active: HL-60(TB) leukemia -19.4% | CCRF-CEM leukemia 3.7% | MOLT-4 leukemia 7.63% | SR leukemia 1.56% | RPMI-8226 leukemia -12.1% | IGROV1 ovarian -17.4% | OVCAR-3 ovarian -9.31%
inactive: SK-MEL-2 melanoma 71.1% | EKVX NSCLC 50.8% | SN12C renal 30.6% | UO-31 renal 31.5% | TK-10 renal 73.7% | ACHN renal 35.9% | CAKI-1 renal 77.9% | A498 renal 99% | OVCAR-8 ovarian 20% | OVCAR-5 ovarian 96.1% | OVCAR-4 ovarian 39.7% | SK-OV-3 ovarian 99.1% | HS 578T breast 55.8%

O=C(CC1(O)C(=O)Nc2ccc(Br)cc21)c1ccc(C(=O)NCC2CCC3(CC2)OOC2(CCCCC2)OO3)cc1 (stereo not given)
active: EKVX NSCLC -36.4% | UO-31 renal -82.4% | ACHN renal -40.8% | CAKI-1 renal 0.714% | HL-60(TB) leukemia -39.2% | CCRF-CEM leukemia -34.4% | MOLT-4 leukemia -29.4% | SR leukemia -38.7% | RPMI-8226 leukemia -27.4% | OVCAR-3 ovarian 8.92%
inactive: SK-MEL-2 melanoma 23.3% | SN12C renal 59.1% | TK-10 renal 72.5% | A498 renal 84.7% | OVCAR-8 ovarian 41.7% | OVCAR-5 ovarian 95.8% | OVCAR-4 ovarian 48.7% | SK-OV-3 ovarian 70.6% | IGROV1 ovarian 14.8% | HS 578T breast 62.9%

CC1(C)CN1P(=O)(N1CC1(C)C)N1CC1(C)C (stereo not given)
inactive: SK-MEL-2 melanoma 115% | EKVX NSCLC 124% | SN12C renal 109% | UO-31 renal 85% | TK-10 renal 118% | ACHN renal 112% | CAKI-1 renal 110% | A498 renal 102% | HL-60(TB) leukemia 90% | CCRF-CEM leukemia 106% | MOLT-4 leukemia 96.6% | SR leukemia 91.3% | RPMI-8226 leukemia 105% | OVCAR-8 ovarian 90.5% | OVCAR-5 ovarian 115% | OVCAR-4 ovarian 97.9% | SK-OV-3 ovarian 102% | IGROV1 ovarian 114% | OVCAR-3 ovarian 118% | HS 578T breast 93.8%

COc1cccc(C=NC(Cc2cnc[nH]2)C(=O)O)c1O (stereo not given)
inactive: SK-MEL-2 melanoma 70% | EKVX NSCLC 102% | SN12C renal 97.5% | UO-31 renal 84.1% | TK-10 renal 139% | ACHN renal 97.8% | CAKI-1 renal 86.5% | A498 renal 98.2% | HL-60(TB) leukemia 189% | CCRF-CEM leukemia 69.6% | MOLT-4 leukemia 120% | SR leukemia 132% | RPMI-8226 leukemia 48.1% | OVCAR-8 ovarian 81.1% | OVCAR-5 ovarian 85.5% | OVCAR-4 ovarian 95.9% | SK-OV-3 ovarian 102% | IGROV1 ovarian 64.8% | OVCAR-3 ovarian 102% | HS 578T breast 122%

O=Cc1cn(Cc2ccc(Cl)cc2)c2ccccc12
inactive: SK-MEL-2 melanoma 82.7% | EKVX NSCLC 88.9% | SN12C renal 89.6% | UO-31 renal 61.4% | ACHN renal 91.6% | HL-60(TB) leukemia 97.7% | CCRF-CEM leukemia 89.6% | MOLT-4 leukemia 90.1% | SR leukemia 80.9% | RPMI-8226 leukemia 77.1% | OVCAR-8 ovarian 90.1% | OVCAR-4 ovarian 57.5% | SK-OV-3 ovarian 31.1% | OVCAR-3 ovarian 63.8% | HS 578T breast 83.9%
active: TK-10 renal 0.213% | CAKI-1 renal -20.8% | A498 renal -89.8% | OVCAR-5 ovarian -36.7% | IGROV1 ovarian 6.46%

CC(=O)O[C@@H]1CC[C@]2(C)[C@H]3CC[C@]4(C)C(=O)CC[C@H]4[C@@H]3C[C@@H]3SC(N)=N[C@@]32C1
inactive: SK-MEL-2 melanoma 49.8% | EKVX NSCLC 78.3% | SN12C renal 77.3% | UO-31 renal 79.3% | TK-10 renal 91.1% | ACHN renal 93.7% | CAKI-1 renal 61.1% | A498 renal 50.7% | HL-60(TB) leukemia 44.5% | CCRF-CEM leukemia 44.2% | MOLT-4 leukemia 45.6% | SR leukemia 31.7% | RPMI-8226 leukemia 48.4% | OVCAR-8 ovarian 76.8% | OVCAR-5 ovarian 98.7% | OVCAR-4 ovarian 84% | SK-OV-3 ovarian 79.1% | IGROV1 ovarian 67.3% | OVCAR-3 ovarian 36.2% | HS 578T breast 54.5%

O=C(N/N=C\c1ccc(N(CCCl)CCCl)cc1Cl)c1cccnc1
inactive: SK-MEL-2 melanoma 27.2% | EKVX NSCLC 103% | SN12C renal 79.2% | UO-31 renal 88% | ACHN renal 98.5% | CAKI-1 renal 69.3% | HL-60(TB) leukemia 91.8% | CCRF-CEM leukemia 74.8% | MOLT-4 leukemia 87.5% | SR leukemia 99.5% | RPMI-8226 leukemia 82.4% | OVCAR-8 ovarian 96% | OVCAR-4 ovarian 53.7% | SK-OV-3 ovarian 95.3% | IGROV1 ovarian 37% | OVCAR-3 ovarian 57.6% | HS 578T breast 119%
active: TK-10 renal 6.39% | A498 renal -93.6% | OVCAR-5 ovarian -3.04%

CC[C@]12C=CCN3CC[C@@]4(c5ccc(OC)cc5N(C)[C@H]4[C@@](O)(C(=O)OC)[C@@H]1OC(=O)CCCC[P+](c1ccccc1)(c1ccccc1)c1ccccc1)[C@@H]32
inactive: EKVX NSCLC 56.1% | UO-31 renal 81.9% | TK-10 renal 48.6% | ACHN renal 93.1% | CAKI-1 renal 85.9% | A498 renal 52.2% | CCRF-CEM leukemia 15.6% | SR leukemia 17.9% | RPMI-8226 leukemia 15.4% | OVCAR-8 ovarian 18.6% | OVCAR-5 ovarian 23.8%
active: SK-MEL-2 melanoma -41.6% | SN12C renal 4.56% | HL-60(TB) leukemia -63.5% | MOLT-4 leukemia 5.66% | OVCAR-4 ovarian 5.22% | SK-OV-3 ovarian -2.96% | IGROV1 ovarian -36.4% | OVCAR-3 ovarian -0.293% | HS 578T breast 9.79%

CC(=O)c1ccc(C(=O)NCC2CCC3(CC2)OOC2(CCCCC2)OO3)cc1
inactive: SK-MEL-2 melanoma 76.7% | SN12C renal 78% | TK-10 renal 86.3% | ACHN renal 64.6% | A498 renal 89.2% | HL-60(TB) leukemia 19.6% | CCRF-CEM leukemia 31.9% | MOLT-4 leukemia 63.4% | SR leukemia 39% | RPMI-8226 leukemia 69.3% | OVCAR-8 ovarian 84.6% | OVCAR-5 ovarian 70% | OVCAR-4 ovarian 75.4% | SK-OV-3 ovarian 99.6% | IGROV1 ovarian 12.2% | OVCAR-3 ovarian 83% | HS 578T breast 102%
active: EKVX NSCLC -1.77% | UO-31 renal -78.4% | CAKI-1 renal -29.9%

CC(=O)Nc1nc2c(s1)CC[C@@]1(C)C2=CC[C@H]2[C@@H]3CC[C@H](O)[C@@]3(C)CC[C@@H]21
inactive: SK-MEL-2 melanoma 47.4% | EKVX NSCLC 92.5% | SN12C renal 74% | UO-31 renal 80.3% | TK-10 renal 91.1% | ACHN renal 63.9% | CAKI-1 renal 44.1% | A498 renal 67.8% | HL-60(TB) leukemia 29.3% | CCRF-CEM leukemia 38.8% | MOLT-4 leukemia 50.8% | SR leukemia 24.9% | RPMI-8226 leukemia 34.1% | OVCAR-8 ovarian 80% | OVCAR-5 ovarian 92.3% | OVCAR-4 ovarian 87.4% | SK-OV-3 ovarian 81.9% | IGROV1 ovarian 64.3% | OVCAR-3 ovarian 13.7% | HS 578T breast 60.5%

CCCCCCCCCCCCCCCCCC1OC[C@@H](COC(=O)O[C@@H](C(=O)O[C@H]2C[C@@]3(O)[C@@H](OC(=O)c4ccccc4)[C@@H]4[C@]5(OC(C)=O)CO[C@@H]5C[C@H](O)[C@@]4(C)C(=O)[C@H](OC(C)=O)C(=C2C)C3(C)C)[C@@H](NC(=O)c2ccccc2)c2ccccc2)O1 (stereo not given in full)
inactive: SK-MEL-2 melanoma 82.9% | EKVX NSCLC 96.9% | SN12C renal 72% | UO-31 renal 93.5% | TK-10 renal 108% | ACHN renal 92.4% | CAKI-1 renal 89.3% | A498 renal 70.9% | HL-60(TB) leukemia 35.8% | CCRF-CEM leukemia 59.2% | MOLT-4 leukemia 58.7% | SR leukemia 47.8% | RPMI-8226 leukemia 15.2% | OVCAR-8 ovarian 64.8% | OVCAR-5 ovarian 53.9% | OVCAR-4 ovarian 80.8% | SK-OV-3 ovarian 57.9% | IGROV1 ovarian 50.4% | OVCAR-3 ovarian 29.2% | HS 578T breast 57.3%

COc1cc(/C=C/[N+](=O)[O-])cc(OC)c1
active: UO-31 renal -82.3% | TK-10 renal -13.9% | ACHN renal -48.9% | A498 renal -4.1% | HL-60(TB) leukemia -20.3% | CCRF-CEM leukemia -7.03% | MOLT-4 leukemia 7.52% | SR leukemia -12.3% | RPMI-8226 leukemia -24.1% | IGROV1 ovarian 9.88% | OVCAR-3 ovarian -30.3%
inactive: SK-MEL-2 melanoma 59.6% | EKVX NSCLC 59.4% | SN12C renal 44.7% | CAKI-1 renal 44.2% | OVCAR-8 ovarian 13.8% | OVCAR-5 ovarian 13.8% | OVCAR-4 ovarian 47.6% | SK-OV-3 ovarian 71.7% | HS 578T breast 40.9%

Nc1nnnc2nc[nH]c12
active: SK-MEL-2 melanoma -16.8% | EKVX NSCLC 8.89% | UO-31 renal 3.57% | ACHN renal 2.18% | CAKI-1 renal -11.1% | HL-60(TB) leukemia -4.59% | CCRF-CEM leukemia 0.72% | MOLT-4 leukemia 8.9% | SR leukemia 5.26% | RPMI-8226 leukemia -11.4% | OVCAR-5 ovarian -3.28% | SK-OV-3 ovarian -1.85% | IGROV1 ovarian 8.3% | HS 578T breast 8.71%
inactive: SN12C renal 10.9% | TK-10 renal 33.3% | A498 renal 12.7% | OVCAR-8 ovarian 11.5% | OVCAR-4 ovarian 27.4% | OVCAR-3 ovarian 27.6%

From PubChem BioAssay (NCI)
